The values that follow come from PubChem BioAssay (NCI).

Holding throughout (assay): NCI-60 one-dose screen, 48 h (100 = growth as untreated, 0 = no growth, -100 = all killed)
Conditions in all cases: 10 µM unless noted

Experiment [1] relates to SN12C renal.
Experiment [2] has as its system UO-31 renal.
Experiment [3] relates to TK-10 renal.
In experiment [4] the test system is ACHN renal.
Experiment [5] has as its system A498 renal.
Experiment [6] relates to CCRF-CEM leukemia.
Experiment [7] concerns MOLT-4 leukemia.
Experiment [8] concerns SR leukemia.
Experiment [9] relates to RPMI-8226 leukemia.
The test system of experiment [10] is OVCAR-8 ovarian.
Experiment [11] has as its system OVCAR-5 ovarian.
The test system of experiment [12] is OVCAR-4 ovarian.
For experiment [13], the system named is SK-OV-3 ovarian.
Experiment [14] has as its system IGROV1 ovarian.
Experiment [15] deals with OVCAR-3 ovarian.
Experiment [16] deals with HS 578T breast.
Experiment [17] deals with NCI/ADR-RES ovarian.
The subject of experiment [18] is CAKI-1 renal.

About 83,000 compounds went through this panel and 20% of them were active in at least one assay; those are over-represented in the sample as a whole.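 Growth was measured after 48 h exposure to one concentration of compound in 96-well plates. Values under 10 count as active.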 Unmarked numbers belong to inactive results. Activity calls are given as the source filed them.

`COc1cccc(NC(=O)c2sc3nc4c(cc3c2N)CN(Cc2ccccc2)CC4)c1`: the growth in [1] was 74%; in experiment [2], 42.9%; in [3], 79.7%; in experiment [4] it was 54%; in [5] it was 42.8%; in [6], 60.9%. The growth in [7] is 65.1%; in experiment [8], 28.8%; in [9], 72.7%; in experiment [10], 47%; in experiment [11], 85.3%; in [12] it was 20.5%. The growth was 36.9% in experiment [13]; 44.2% in experiment [14]; 36.4% in experiment [15]; 20.8% in experiment [16]; 63.2% in experiment [17].

Consider `COc1ccc2nc3cc(Cl)ccc3c(N3CCN(c4nccc(Nc5ccc(Cl)cc5)n4)CC3)c2c1`, for which the growth in [1] was 74%; in [2] it was 54.8%; in experiment [3], 55.8%; in experiment [4] it was 58.2%; in experiment [18], 46.4%; in experiment [6], 5.59% (active). The growth in experiment [7] is 3.98% (active); in [8] it was 30.4%; in experiment [9], 43.9%; in experiment [10], 80.7%; in experiment [11], 90.6%; in experiment [12], 60.7%. Also, the growth in experiment [13] is 88.4%; in [14], 83.1%; in [15], 49.5%; in experiment [16], 84.3%; in experiment [17] it was 80.7%.

On to `O=C1CC(c2nc3ccccc3s2)CN1C1CCCCC1` (stereo unspecified), for which the growth in [1] is 93.5%; in experiment [2] it was 70.5%; in experiment [3], 121%; in experiment [4], 98.5%; in experiment [18], 89.1%; in [5], 73.2%. The growth in experiment [6] is 100%; in experiment [7], 90.9%; in experiment [8], 97.1%; in experiment [9] it was 98.4%; in experiment [10], 95.4%; in experiment [11], 99.8%. The growth in [12] is 94.1%; in [13], 91.6%; in [14], 95%; in experiment [15], 101%; in experiment [16], 98.9%; in [17] it was 89.4%.

Take `O=C1C[C@H](N2C(=O)c3ccccc3S2(=O)=O)C2CO[C@@H]1O2`: the growth was 91.8% in experiment [1]; 63.7% in experiment [2]; 92.4% in [3]; 78.2% in experiment [4]; -80.1% (active) in experiment [18]; 93.9% in experiment [5]. Moreover, the growth is 4.58% (active) in experiment [6]; 79% in experiment [7]; 10.3% in experiment [8]; 91.1% in experiment [9]; 93.7% in experiment [10]; 97.5% in experiment [11]. Moreover, the growth in experiment [12] is 84.3%; in experiment [13], 98.5%; in [14], 103%; in experiment [15], 86.9%; in experiment [16], 102%; in experiment [17] it was 98.3%.

Turning to `COc1ccc(/C=c2/c(=O)[nH]c3nc4sc(C)c(C)c4c(=O)n23)cc1`, the growth was 84% in experiment [1]; 73% in experiment [2]; 101% in experiment [3]; 91.5% in experiment [4]; 74.2% in [18]; 101% in [5]. Moreover, the growth is 66.9% in [6]; 62.3% in experiment [7]; 53.9% in [8]; 82.9% in experiment [9]; 77.8% in [10]; 81.8% in experiment [12]. Also, the growth in experiment [13] was 102%; in experiment [14], 97.8%; in experiment [15], 101%; in experiment [16], 99.6%; in [17] it was 79.3%.

`CCCCCCCCCCCCCCCCNCCC[C@@H](C)[C@H]1CC[C@H]2[C@@H]3[C@H](OCCCN)C[C@@H]4C[C@H](OCCCN)CC[C@]4(C)[C@H]3C[C@H](OCCCN)[C@]12C`: the growth is -82.9% (active) in experiment [1]; -52.5% (active) in experiment [2]; -60.3% (active) in [3]; -26.5% (active) in experiment [4]; -70.8% (active) in experiment [18]; -5.88% (active) in [5]. In addition, the growth is -45.5% (active) in experiment [6]; -33.7% (active) in experiment [7]; 2.63% (active) in [8]; -15.4% (active) in experiment [9]; -48.9% (active) in experiment [10]; -3.67% (active) in experiment [11]. Further, the growth in experiment [12] is -37.1% (active); in experiment [13], -45.7% (active); in experiment [14] it was -41.8% (active); in experiment [15] it was -10.5% (active); in [16], -34% (active); in [17], -60.6% (active).

Take `O=c1c2cccc3c(NC4CCCCC4)ccc(c32)c2nc3ccccc3n12`: the growth was 87% in [1]; 41.4% in experiment [2]; 77.4% in experiment [3]; 72.9% in experiment [4]; 47.2% in experiment [18]; 99.1% in experiment [5]. The growth in experiment [6] was 65.4%; in experiment [7] it was 49.8%; in experiment [8], 1.11% (active); in [11], 103%; in [12], 80.1%; in [13] it was 98.3%. The growth in experiment [14] is 41.2%; in [15], 86.8%; in experiment [16] it was 96%; in experiment [17] it was 95.5%.
